Test results published in the supplement of paper PMC11219838.

Each compound was assayed on Caenorhabditis elegans dauer (daf-2(e1370)) (assay: proportion of mobile C. elegans dauer larvae relative to DMSO control (fraction of DMSO control); higher = more viable, less nematicidal, active = 0.63 or less; extreme values may be limits of the assay). Conditions: 60 µM; 5 days; temperature: 20 °C.
Protocol: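 DODA library (846 commercial 1,3,4- and 1,2,4-oxadiazole compounds plus commercial nematicide controls) screened at a single dose of 60 µM (0.6% DMSO) in 96-well plates, two biological replicates. Read-outs: C. elegans N2 L1 survival/reproduction score at day 6, 20 °C (0: 0-10 worms, 1: 11-20, 2: 21-50, 3: >50, 4: overgrown/starved). C. elegans daf-2 dauer, D. dipsaci and M. hapla J2 mobility at day 5, 20 °C, and P. penetrans mobility at day 5, 20 °C, each relative to DMSO controls. M. hapla egg hatching at day 12, 25 °C, relative to the mean of 8 DMSO wells on the same plate.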

SMILES | proportion of mobile C. elegans dauer larvae
COc1ccc(-c2nnc(SCC(=O)Nc3ccc(Cl)cc3C)o2)cc1 | 1 (inactive)
COc1cccc(-c2noc(CSc3ccccc3)n2)c1 | 1 (inactive)
CCOc1ccccc1-c1nnc(SCc2ccc(C(=O)OC)o2)o1 | 1 (inactive)
Cc1ccc(C)c(-c2nc(-c3cccnc3)no2)c1 | 0.727 (inactive)
COc1ccc(-c2nc(-c3ccc(Cl)cc3)no2)cc1 | 1 (inactive)
c1cncc(-c2noc(COc3cccc4ccccc34)n2)c1 | 1 (inactive)
Cc1cc(C)c(C)c(OCc2nc(-c3cccnc3)no2)c1 | 1 (inactive)
COc1cccc(-c2nc(-c3ccc(C)cc3)no2)c1 | 0 (active)
CCOc1nc(-c2ccc(C)cc2)ccc1-c1noc(-c2ccncc2)n1 | 1 (inactive)
Cc1ccc(-c2nnc(SCC(=O)Nc3ccc(F)cc3)o2)cc1 | 1 (inactive)
CC(C)Oc1ccc(-c2nc(-c3ccncc3)no2)cc1 | 0 (active)
CC(C)Oc1ccc(-c2nc(-c3ccccc3)no2)cc1 | 1 (inactive)
Cc1ccccc1CSc1nnc(-c2ccco2)n1C | 1 (inactive)
O=C(CSc1nnc(-c2ccncc2)o1)Nc1cccc(Cl)c1Cl | 1 (inactive)
O=C(CSc1nnc(-c2ccco2)o1)NC1CCCCC1 | 1 (inactive)
COc1ccc(-c2nnc(SCC(=O)Nc3cc(Cl)ccc3C)o2)cc1 | 1 (inactive)
COc1nc(-c2ccc(C)cc2)ccc1-c1noc(C)n1 | 1 (inactive)
O=C(CSc1nnc(-c2cccc(Cl)c2)o1)Nc1nccs1 | 1 (inactive)
CCOc1ccccc1-c1nnc(SCC(=O)Nc2nccs2)o1 | 1 (inactive)
O=C(Nc1cccc(-c2noc(COc3ccccc3)n2)c1)c1cccs1 | 1 (inactive)

SMILES | proportion of mobile C. elegans dauer larvae
COc1ccc(-c2nnc(SCC(=O)Nc3cccc(Cl)c3Cl)o2)cc1 | 1 (inactive)
COc1ccc(-c2nnc(SCC(=O)Nc3ccc(C)cc3Br)o2)cc1 | 1 (inactive)
c1ccc(OCc2nc(-c3cccs3)no2)cc1 | 0.0278 (active)
Brc1ccc(-c2nc(-c3ccccc3)no2)cc1 | 1 (inactive)
CC(=O)Nc1cccc(-c2nnc(SCc3ccc(F)cc3)o2)c1 | 1 (inactive)
COc1ccccc1-c1nnc(SCc2ccccc2C)o1 | 1 (inactive)
CCNC(=O)c1ccccc1-c1nc(-c2ccccc2)no1 | 1 (inactive)
CC(C)C(=O)Nc1ccccc1-c1nc(-c2ccccc2)no1 | 1 (inactive)
CC1Cc2ccccc2N1C(=O)CSc1nnc(-c2ccccc2)o1 (stereo not given) | 1 (inactive)
CCOc1cc(-c2nc(-c3ccccc3C)no2)cc(OCC)c1OCC | 1 (inactive)
Cc1ccccc1-c1noc(COc2ccc(Cl)cc2Cl)n1 | 1 (inactive)
O=C(CSc1nnc(-c2ccco2)o1)Nc1cccc2ccccc12 | 1 (inactive)
C#CCOc1ccc(-c2nc(-c3ccccc3)no2)cc1 | 1 (inactive)
Cc1ccccc1CSc1nnc(-c2ccco2)o1 | 0.5 (active)
Cc1cc(OCc2nc(-c3ccncc3)no2)c(C)c(C)c1Br | 1 (inactive)
O=C(CSc1nnc(-c2ccccc2Cl)o1)NCc1ccccc1 | 1 (inactive)
Cc1ccoc1-c1nnc(-c2ccco2)o1 | 1 (inactive)
Cc1cccc(-c2noc(COc3cc(C)ccc3C)n2)c1 | 1 (inactive)
Cc1ccc(-c2nnc(SCc3c(C)cc(C)cc3C)o2)cc1 | 1 (inactive)
O=C(CSc1nnc(-c2cccc(Br)c2)o1)NC1CCCCC1 | 1 (inactive)
